Experimental data taken from PubChem BioAssay AID1066 (SRMLSC, 2008).
The campaign covered roughly 190,000 compounds. About 790 (0.42%) were called active.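 How the source made its calls: active means inhibition above a set limit, the median over all tested compounds plus 3 SD (cut at about 9.5% in these data); inconclusive means no clear call, values can overlap the other calls; inactive means the rest.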 This excerpt belongs to a sample that is enriched for actives.

These compounds were tested on HMG-CoA reductase (Enterococcus faecalis, mvaE) (assay: inhibitors of E. faecalis class II HMGR, primary screen, biochemical, Enterococcus faecalis (AID 1066;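 further: enzyme runs in reverse so mevalonate oxidation gives rising NADPH absorbance; 0% = complete reaction with DMSO and 100% = background rate lacking mevalonate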)). Details: purified E. faecalis HMGR, NADPH absorbance 340 nm kinetic; at 10 µM; stronger effect = higher value.

inhibition, active:
CCOC(=O)Cc1csc(NC(=O)Nc2ccccc2)n1 12.1%
COc1ccc(-c2cc(-c3ccc(N)cc3)nc(N)c2C#N)cc1OC 11.6%
Cc1[nH][nH]c(=O)c1C(c1ccc(-c2ccc(Cl)cc2)o1)c1c(C)[nH][nH]c1=O 11.6%
CCC(=O)Nc1sc(C(=O)Nc2ccccc2)c(C)c1C(=O)OC 13%
Cc1ncc([N+](=O)[O-])n1CCOC(=O)c1ccc(Br)cc1 10%
O=C(CCC(=O)NNc1nc2ccccc2c2nc(-c3ccccc3)nn12)NCCCN1CCCC1=O 11.7%
CCOc1ccc(NC(=O)CN2CCN(CC(=O)Nc3ccc(OC)cc3)CC2)cc1 11.1%
Cc1ccc(S(=O)(=O)N2CCOCC2)cc1C(=O)OC1CCCCC1=O (configuration not stated) 11.2%
CCC(=O)/C=C1\Sc2ccccc2N1CC 11.8%
Cc1cc(C(=O)N/N=C/c2ccc(O)c([N+](=O)[O-])c2)c(C)n1-c1ccc(F)cc1 11.2%
CC(=O)Nc1ccc(S(=O)(=O)N2CCCC2C(=O)O)cc1 (configuration not stated) 18.5%
COC(=O)c1c(NC(=O)c2c(Cl)cnn2C)sc(C)c1C 11%
COC(=O)C(=Nc1ccccc1)/C(C(=O)C(=O)N(C)c1ccccc1)=C(\O)c1ccc(Cl)cc1 12.8%
Fc1ccccc1Cn1cnc(NC(=S)NCCc2ccccc2)n1 15.6%
COc1ccc(C(=O)NC2CCN(C(=S)NCCc3ccccc3)CC2)cc1 16.3%
CCOC(=O)CNC(=O)N1c2ccccc2Sc2ccccc21 10.8%
CC1(C)CCc2nc(SCc3ccccc3)c(C#N)cc2C1 13.3%

inhibition, inactive:
CN(C)/C=C/C(=O)c1cnc2sccn2c1=O 2.25%
COc1cc(NC(=O)N2CCOCC2)cc(OC)c1 -5.26%
CC(=O)Nc1ccc(S(=O)(=O)N2CCN(C3CCCCCCC3)CC2)cc1 -5.25%
CN(CC(=O)Nc1ccccc1[N+](=O)[O-])Cc1ccc(Br)cc1 -2.46%
O=C(CSC1CC(=O)N(CCc2ccccc2)C1=O)Nc1ccc(Cl)cc1 (configuration not stated) 0.85%
CC(CCn1cccn1)NC(=O)CCc1nnc(CCc2ccccc2)o1 (configuration not stated) -1.69%
CN1C(=O)/C(=C/c2ccc(C(=O)NC3CCCC3)cc2)Oc2ccccc21 -13.4%
NC(N)=NCCCc1cn(CC(=O)N2CCNCC2)nn1 -8.27%
CCOC(=O)CNC(=O)CSc1ccc2nnc(-c3cccnc3)n2n1 -1.15%
CCN(CC)c1ccc(S(=O)(=O)N2CCOCC2)cc1NC(=O)CSc1cccc[n+]1[O-] -6.45%
O=Cc1ccc(Oc2cccc(C(F)(F)F)c2)nc1 -2.83%
Cc1cccc(-c2ncc(CN3CCC(CO)(CCCc4ccccc4)CC3)cn2)c1 3.07%
CC(O)c1cccc(NC(=O)Cc2cccc3ccccc23)c1 (configuration not stated) -6.15%
CCOC(=O)Cc1csc(NC(=O)CSc2ccc(Br)cc2)n1 5.27%
CCOC(=O)c1[nH]cnc1C(=O)Nc1ccccc1C -0.64%
CCN1/C(=C/c2ccc3ccc(C)cc3[n+]2CC)Sc2ccccc21 -2.41%
Cc1c(NC(=S)NC(=O)CCc2ccccc2)c(=O)n(-c2ccccc2)n1C -5.41%
Cc1cc(C)cc(NC(=S)NCCCN2CCOCC2)c1 -2.33%
C[C@@H](O)c1nc2ccccc2n1N 0.29%
COC(=O)C1=C(C)N(C)C(=O)NC1c1ccc([N+](=O)[O-])o1 (configuration not stated) 0.43%
S=c1[nH]ccn1-c1ccc(Cl)cc1 -3.58%
CN1CCN(C(CNS(=O)(=O)c2cccs2)c2cccnc2)CC1 (configuration not stated) -4.32%
CCOC(=O)CC(NC(=O)C1c2ccccc2Oc2ccccc21)c1ccc(C)cc1 (configuration not stated) -0.18%
CC(Sc1nnnn1C1CCCCC1)C(=O)O (configuration not stated) 3.4%
CSc1ccc(CNCCN2CCOCC2)cc1 -2.23%
CCC(=O)Nc1ccc(Nc2nc(Cl)nc(Nc3ccc(NC(=O)CC)cc3)n2)cc1 -2.77%
Cc1nn(CCOc2ccc(Br)cc2)c(C)c1[N+](=O)[O-] -5.05%
COC(=O)c1cc(NC(=O)c2nn(C)c(=O)c3ccccc23)cc(C(=O)OC)c1 -0.04%
Cc1noc(/C=C/c2ccco2)c1S(=O)(=O)N1CCC(C(=O)Nc2ccc(Cl)cn2)CC1 0.34%
O=C(O)/C=C/c1ccc(S(=O)(=O)N2CCCCCC2)cc1 -1.58%
CCOc1ccccc1N1CCN(C(=S)Nc2ccc(S(N)(=O)=O)cc2)CC1 -3.56%
COc1cc(NC(=S)N2CCCC(C)C2)cc(OC)c1OC (configuration not stated) 0.35%
O=C(COC(=O)c1cccc(Br)c1)Nc1cccc2c1C(=O)c1ccccc1C2=O -0.48%
O=C1c2ccccc2C(=O)N1CCC(c1ccccc1)c1ccco1 (configuration not stated) -3.81%
CCN(C(=O)CSc1nnc2ccccn12)C1CCS(=O)(=O)C1 (configuration not stated) -6.19%
O=C(Cc1ccc([N+](=O)[O-])cc1)N/N=C/c1ccco1 3.38%
CCOc1ccc(N2C(=O)/C(=C/c3ccc(C)o3)N(C)C2=S)cc1 -5.07%
O=C(N/N=C/c1ccco1)c1ccc(C(=O)N/N=C/c2ccco2)o1 3.83%
C/C(=N/NC(=O)c1ccc(NC(=O)c2ccc(F)cc2)cc1)c1ccccc1 -3.05%
COCCCNCC(=O)Nc1sc(C)c(C)c1C(=O)OC 1.07%
CC(C)(C)C(=O)N1CCC[C@@]1(CO)C(=O)O -3.2%
CCOC(=O)Cc1csc(NC(=O)C(C)(C)C)n1 5.04%
O=C(Nc1cccc(Cl)c1)Nc1ccccc1NS(=O)(=O)c1cccs1 -2.46%
Fc1ccccc1CNC(=S)Nc1ccc(Cl)cc1 -0.98%
COc1ccc(N2C(=O)C(Cc3ccccc3)NC2=S)cc1 (configuration not stated) -5.65%
Cc1ccc(NC(=O)Nc2cccc(C(F)(F)F)c2)nc1 -0.23%
C/C=C/C=C/C(=O)OCC(=O)Nc1ccc(Cl)cc1 -6.31%
Cc1cc(C(=O)N/N=C/c2cc([N+](=O)[O-])cc(C)c2O)n[nH]1 1.28%
CCCCN1C(=O)/C(=C(/C#N)C(N)=O)c2ccccc21 -0.52%
C/C(CC(=O)Nc1cccc(F)c1)=N\NC(=O)C(=O)NC1CCCCC1 -2.25%
CCN(CC)CCNc1nc(-c2ccc(OC(F)F)cc2)c(C)s1 -4.92%
COc1ccc(C(=O)NC2CCN(C(=S)Nc3ccccc3)CC2)cc1 -0.68%
N/C(Cc1ccc([N+](=O)[O-])cc1)=N\OC(=O)C1CCCCC1 5.63%
Cc1cccc(-c2nc3ccccc3c(=O)n2NC(=O)Cc2ccc(Cl)cc2)c1 2.94%
COc1ccc(CC2(CO)CCN(Cc3cnn(C)c3)CC2)cc1 1.94%
COC(=O)c1ccccc1NS(=O)(=O)c1ccc2[nH]c(=O)[nH]c2c1 -1.55%
COc1cccc(C2SCC(=O)N2c2cccc(C)c2)c1OC (configuration not stated) -2.05%
Cc1nn(CC(=O)Nc2ccc3c(c2)OCO3)c(C)c1[N+](=O)[O-] -8.05%
CC(C)OC(=O)CN1C(=O)c2ccccc2C1=O 0.65%
CC1=NN(C(=O)c2ccccc2Br)C(O)(c2cccnc2)C1 (configuration not stated) 0.91%
O=C(Oc1ccccc1)c1ccc2nccnc2c1 -2.55%
COC(=O)c1ccc(/C=N/N2C(C)CCCC2C)cc1 (configuration not stated) -1.41%
CNCC(O)CN1CCN(c2ccccc2OC)CC1 (configuration not stated) -5.06%
CC(C)CC(CC(C)C)=NNC(=O)c1ccc(CSc2nncn2C)cc1 1.23%
COCCN(C(=O)C(C)C)c1nnc(-c2ccc(C(C)(C)C)cc2)s1 -2.5%
Cc1ccc(Sc2ccncc2S(N)(=O)=O)cc1 -1.29%
CCCOc1ccc(N2C(=O)CC(N(CCc3ccc(S(N)(=O)=O)cc3)C(C)=O)C2=O)cc1 (configuration not stated) -5%
CSc1ccccc1NC(=O)CN(C)CC(=O)Nc1cccc(Br)c1 3.22%
Cc1[nH][nH]c(=O)c1C(c1ccc2c(c1)OCO2)c1c(C)[nH][nH]c1=O 4.7%
CCOC(=O)Cn1nnnc1C -2.01%
CC(=O)c1ccc(NC(=S)N(Cc2ccccc2)C(C)C2CC2)cc1 (configuration not stated) -4.01%
COc1ccc(NC(=O)c2ccccc2CC[N+](=O)[O-])cc1 -3.38%
CC(=O)Nc1ccc(NC(=O)C(C)n2c3ccccc3c3nc(=O)cc(C)n32)cc1 (configuration not stated) 3.72%
CC(NC(=O)CSc1nc2c(cc1C#N)CN(C)CC2)c1ccccc1 (configuration not stated) -4.51%
CS(=O)(=O)N(Cc1ccccc1)c1ccc(C(=O)NN=C2CCCCCC2)cc1 -2.77%
CCOC(=O)CCCNC(=O)COC(=O)c1cc(Br)c(Br)s1 6.54%
CCCCN(C(=O)/C=C/c1ccco1)c1c(N)n(CC(C)C)c(=O)[nH]c1=O 1.3%
COC(=O)c1c(NC(C)=O)sc(C(=O)Nc2ccccc2OC)c1C -2.99%
O=C1CC(N2CCN(c3ccc(F)cc3)CC2)C(=O)N1c1ccccc1 (configuration not stated) -3%
COc1cc(/C=N/NC(=O)c2cc(C)n(-c3ccc(F)cc3)c2C)cc(OC)c1O 3.01%
O=C(COC(=O)c1ccco1)NCc1ccc(Cl)cc1 -3.08%
Cc1cccc(-n2cc(CN3CCN(C(=O)c4ncn[nH]4)CC3)c(-c3cccc(F)c3)n2)c1 -4.4%
N/C(=N\OC(=O)COc1ccc([N+](=O)[O-])cc1)c1ccc(Br)cc1 -0.17%
O=C(c1ccccc1Cl)N(Cc1ccccc1F)N1C(=O)CCCC1=O -5.67%
Cc1ccc2c(c1)C1CN(C)CCC1N2S(=O)(=O)c1ccc(Oc2ccc([N+](=O)[O-])cc2)cc1 (configuration not stated) -1.37%
CC1(C)OC(=O)C(=CNC(CO)C(=O)O)C(=O)O1 (configuration not stated) -0.06%
Cc1cc(C)c[n+](-c2nc3ccccc3nc2[N-]S(=O)(=O)c2cccs2)c1 -2.15%
COC(=O)/C(NC(C)=O)=C(\C)c1ccc(Cl)cc1 -0.22%
CCSc1nc(-c2ccc(OC)cc2)cc(-c2ccc(OC)cc2)c1C#N -8.44%
CCOC(=O)c1sc(NC(=O)c2cc(S(=O)(=O)N3CCOCC3)ccc2C)nc1C -0.38%
COc1cc(NS(=O)(=O)c2ccc(NC(=O)CN3C(=O)c4ccccc4C3=O)cc2)ncn1 -9.27%
Cc1ccc(CSc2nc3[nH]ncc3c(=O)[nH]2)cc1 -1.81%
O=C1Nc2ccc([N+](=O)[O-])cc2C1=Nc1cccc(CO)c1 -7.75%
O=C1Oc2ccccc2C(=O)/C1=C/c1ccccc1O -4.42%
N=C1C(c2nc3ccccc3[nH]2)=C(O)CN1NC(=O)c1c[nH]c2ccccc12 1.51%
